# “And” between values parts separate entries of the source, which are not always exact repeats. Identical values can stand only once. Records with an inconclusive call do not appear. Some structures have more than one record in an assay (separate samples or runs), and their calls can disagree. The source made the active and inactive calls. Unless noted, calls come from the whole dose curve; as a rule, active = well fitted curve in either direction with a large enough effect (not every such curve was filed as active); inconclusive = small, poorly fitted or top-dose-only effect, or another doubt; inactive = flat fitted curve, though single readings scatter.
# Experiments:
# [1] = AP1 Signaling Pathway (AID 357); conditions: ME-180 AP-1-bla reporter, EGF-induced, beta-lactamase ratio, 5 h;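 note: ME-180 reporter cells stimulated with EGF at its EC50 level; % is set by controls: 0 for no effect and ±100 for the full control effect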
# Method in brief: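 First, ME-180 AP-1-bla cells were cultured overnight at 37 °C in low-serum Opti-MEM. Next, titrated compounds with EC50 EGF were incubated 5 hours. Finally, CCF4 was added for 2.5 hours and the 460/530 nm ratio recorded.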
# [2] = target: Cytochrome P450 1A2 (Homo sapiens) (UniProt P05177); assay: p450-cyp1a2 (AID 410; calls by dose curve; note: potency is the fitted concentration of half-maximal effect;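 for activity change, negative = inhibition: -100% = full effect of reference inhibitor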); conditions: recombinant CYP1A2, luciferin-ME demethylation, luminescence; series mostly up to 25.6 µM
# Method in brief: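 Luminescent demethylation readout: Luciferin-ME (100uM, equal to Km) turned over by 20nM CYP1A2 for 60 min at room temperature after NADPH regeneration addition, following 10 min compound preincubation. Normalization used 57 uM furafylline as full inhibition.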
# [3] = NFAT Signaling Pathway (AID 444); conditions: Jurkat NFAT-bla M1, carbachol, beta-lactamase ratio, 5 h;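 note: carbachol stimulus at about its EC50 of 1 µM final; % is set by controls: 0 for no effect and ±100 for the full control effect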
# Method in brief: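 Jurkat cells with NFAT-driven β-lactamase reporter and co-expressed M1 receptor, stimulated with carbachol (final 1 uM, ~EC50), compound titration, 5 h at 37 °C. CCF4 loaded 1 h at RT; 460/530 nm ratio gave %activity and AC50.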
# [4] = target: Glucocorticoid receptor (Homo sapiens) (UniProt P04150); assay: GR-GFP Redistribution (AID 450;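 active = compounds whose dose series gives a full or clear partial fitted curve of increased nuclear translocation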; note: potency is the fitted concentration of half-maximal effect); conditions: U2OS GR-GFP nuclear translocation, laser cytometry, 2 h
# [5] = target: Glucocorticoid receptor (Homo sapiens) (UniProt P04150); assay: GR-EFC Redistribution (AID 451; calls by dose curve; note: potency is the fitted concentration of half-maximal effect); conditions: CHO-K1 GR-EFC translocation, beta-gal luminescence, 2 h
# Method in brief: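 CHO-K1 cells expressing nuclear EA and GR-ED fragments of b-gal; compounds titrated up to 46 uM final, 2 h at 37 C. GR nuclear translocation read as complemented b-gal luminescence after 1 h RT detection.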
# [6] = target: Mitogen-activated protein kinase 10 (Mus musculus) (UniProt Q61831); assay: JNK3 AlphaScreen Assay (AID 530); conditions: JNK3 lysate, c-Jun phosphorylation; series mostly up to 57.1 µM;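 note: kinase came from lysate of stimulated human HepG2 cells; signal reports phosphorylation of biotinylated GST-cJun 1-79 at Ser73 with 10 µM ATP; % is set by controls: 0 for no effect and ±100 for the full control effect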
# Method in brief: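 Activity was read by AlphaScreen after JNK3-containing HepG2 lysate (cytokine pre-activated) phosphorylated biotinylated GST-cJun with 10 uM ATP at room temperature. Phospho-Ser73 cJun antibody with Protein-A acceptor beads provided detection.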
# [7] = Cell Viability - BJ (AID 421; calls by dose curve;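 note: potency is the fitted concentration of half-maximal effect; cells exposed to compound for 40 hours at 37 °C before readout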); conditions: BJ fibroblast viability, qHTS
# Method in brief: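 Cytotoxicity in human BJ foreskin fibroblasts is scored as loss of cellular ATP after a 40-hour exposure, measured by luciferase luminescence. Controls are DMSO and 100 uM tamoxifen.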
# [8] = Cell Viability - Jurkat (AID 426;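 active = dose-dependent loss of cell ATP signal giving a full or clear fitted curve, ranked by lower potency value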;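 note: potency is the fitted concentration of half-maximal effect; cells exposed to compound for 40 hours at 37 °C before ATP read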); conditions: qHTS
# Method in brief: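 Cytotoxicity taken as drop in cellular ATP (CellTiter-Glo luminescence, 20 min room temperature) after 40 hr, 37C treatment of 5000 Jurkat Clone E6-1 cells per well; concentration-response fitted with Hill equation for AC50.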
# [9] = Cell Viability - Hek293 (AID 427;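 active = compounds whose dose-response curve shows a full or clear partial loss of cell viability, called from curve shape rather than a numeric limit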;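 note: potency is the fitted concentration of half-maximal effect; cells exposed to compound for 40 hours at 37 °C before reading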); conditions: qHTS
# Method in brief: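 qHTS, human embryonic kidney (adenovirus-transformed) cells; 40 hr cpd, 37 °C; CellTiter-Glo ATP luminescence. Norm: DMSO = 0, 100 uM tamoxifen = 100% inhibition. Hill-fit AC50.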
# [10] = Cell Viability - HepG2 (AID 433; calls by dose curve;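 note: potency is the fitted concentration of half-maximal effect; potency for ATP loss meaning cytotoxicity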); conditions: qHTS
# Method in brief: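 Cytotoxicity is scored as loss of intracellular ATP in HepG2 cells exposed to compounds for 40 h. Concentration-response curves, normalized to DMSO and 100 uM tamoxifen, give AC50 values.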
# [11] = Cell Viability - MRC5 (AID 434; calls by dose curve;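 note: potency is the fitted concentration of half-maximal effect; cells exposed to compound for 40 hours at 37 °C; potency reflects cytotoxicity seen as loss of intracellular ATP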); conditions: MRC5 lung fibroblast viability, qHTS
# Method in brief: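 ATP luminescence read-out (CellTiter-Glo, 20 min RT) after 40 hr, 37 °C compound exposure of 1500 MRC5 cells/well. Data normalized to DMSO (basal) and 100 uM tamoxifen (100% inhibition); AC50 from standard Hill equation.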
# [12] = Cell Viability - SK-N-SH (AID 435; calls by dose curve; note: potency is the fitted concentration of half-maximal effect); conditions: SK-N-SH neuroblastoma cell viability qHTS
# Method in brief: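 Cells seeded at 1500 per well and incubated 5 hr at 37 °C. Compound added, then 40 hr at 37 °C. CellTiter-Glo added, 20 min at room temperature, luminescence read.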
# [13] = Stat Signaling Pathway (AID 446); conditions: ME-180 (cervical carcinoma) SIE beta-lactamase reporter, IL-6 stimulated, 5 h;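 note: ME-180 cervical cancer cells given 40 pM IL-6 alongside compound; SIE-controlled beta-lactamase reporter measured as 460/530 nm FRET emission ratio; % is set by controls: 0 for no effect and ±100 for the full control effect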
# Method in brief: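 Emission at 460 and 530 nm (excitation 405 nm) reports SIE-controlled beta-lactamase in ME-180 cells. Cells received compound with 40 pM IL-6 for 5 hrs at 37 C; data scaled between 300 pM IL-6 and 125 nM JAK-inhibitor controls.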
# [14] = Cell Viability - HUV-EC-C (AID 542; active = well fitted curve in the direction sought with a large enough effect; an effect the other way counts as inactive or inconclusive; note: % is set by controls: 0 for no effect and ±100 for the full control effect; nearly all actives have a fitted effect of over 35% in size); conditions: HUV-EC-C endothelial cell viability, qHTS; series mostly up to 92.2 µM
# Method in brief: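 CellTiter-Glo luminescence measured ATP loss in HUV-EC-C cells (1000/well) after 40 hr compound exposure at 37 °C, in complete culture medium. Concentration-response data were Hill-fitted to give AC50.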
# [15] = Cell Viability - SH-SY5Y (AID 544; active = well fitted curve in the direction sought with a large enough effect; an effect the other way counts as inactive or inconclusive;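 note: 0% = DMSO alone and -100% = 100 µM tamoxifen; nearly all actives have a fitted effect of over 55% in size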); conditions: SH-SY5Y neuroblastoma cell viability; series mostly up to 92.2 µM
# Method in brief: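 Cytotoxicity measured via ATP-dependent luciferase luminescence (CellTiter-Glo) following 40 h, 37 °C exposure of 1500 SH-SY5Y cells per well. Concentration-response data were fitted with the standard Hill equation to give AC50.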
# [16] = Cell Viability - N2a (AID 540; active = well fitted curve in the direction sought with a large enough effect; an effect the other way counts as inactive or inconclusive;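 note: plate controls were DMSO alone for no effect and tamoxifen control for full effect; nearly all actives have a fitted effect of over 45% in size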); conditions: N2a mouse neuroblastoma cell viability; activity change, negative = cytotoxicity: at 92.2 µM (top of the series)
# Method in brief: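 CellTiter-Glo ATP luminescence, read 20 min after reagent at room temperature, reported viability following 40 h compound treatment at 37 °C. N2a mouse neuroblastoma cells seeded 1500/well; Hill equation gave AC50.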
# [17] = Cell Viability - NIH 3T3 (AID 541; active = well fitted curve in the direction sought with a large enough effect; an effect the other way counts as inactive or inconclusive;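 note: plate controls were DMSO alone for no effect and tamoxifen positive control for full effect; nearly all actives have a fitted effect of over 25% in size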); conditions: NIH 3T3 cell viability, qHTS; activity change, negative = cytotoxicity: at 92.2 µM (top of the series)
# Method in brief: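 Intracellular ATP (CellTiter-Glo luminescence, 20 min at room temperature) measured after 40 hr compound exposure at 37 °C of 1000 NIH 3T3 mouse fibroblasts/well in complete medium; AC50 derived by Hill-equation modelling of qHTS concentration-response curves.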
# [18] = Cell Viability - H-4-II-E (AID 543; active = well fitted curve in the direction sought with a large enough effect; an effect the other way counts as inactive or inconclusive; note: % is set by controls: 0 for no effect and ±100 for the full control effect; nearly all actives have a fitted effect of over 35% in size); conditions: H-4-II-E rat hepatoma viability; series mostly up to 92.2 µM
# Method in brief: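 CellTiter-Glo luminescence (intracellular ATP) measured after 40 h compound exposure at 37 °C in H-4-II-E rat hepatoma cells seeded at 1500/well. Values are AC50s fitted with the standard Hill equation.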
# [19] = Cell Viability - Renal Proximal Tubule (AID 545; active = well fitted curve in the direction sought with a large enough effect; an effect the other way counts as inactive or inconclusive;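 note: 0% = DMSO only and -100% = 100 µM tamoxifen; nearly all actives have a fitted effect of over 40% in size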); conditions: renal proximal tubule cells viability, primary cells of rat origin; series mostly up to 91.7 µM
# Method in brief: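 Cytotoxicity is scored as a concentration-dependent drop in cellular ATP in primary rat renal proximal tubule cells exposed for 40 hr. AC50 derives from Hill modelling.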
# Cytochrome P450 1A2 (Homo sapiens), sequence (P05177 whole entry, looked up): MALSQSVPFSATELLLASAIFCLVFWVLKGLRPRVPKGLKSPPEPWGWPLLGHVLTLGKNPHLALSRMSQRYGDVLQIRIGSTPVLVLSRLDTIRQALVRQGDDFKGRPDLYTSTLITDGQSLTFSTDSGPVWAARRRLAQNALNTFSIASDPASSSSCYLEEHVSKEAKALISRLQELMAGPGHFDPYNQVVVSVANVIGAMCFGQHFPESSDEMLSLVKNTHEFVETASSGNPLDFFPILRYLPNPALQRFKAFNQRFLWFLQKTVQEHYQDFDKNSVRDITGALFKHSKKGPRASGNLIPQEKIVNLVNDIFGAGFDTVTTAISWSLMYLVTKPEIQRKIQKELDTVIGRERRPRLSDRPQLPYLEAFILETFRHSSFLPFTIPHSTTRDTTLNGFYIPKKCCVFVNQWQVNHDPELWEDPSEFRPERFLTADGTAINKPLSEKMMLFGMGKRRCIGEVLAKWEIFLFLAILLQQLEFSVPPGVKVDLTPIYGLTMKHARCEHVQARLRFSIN
# Glucocorticoid receptor (Homo sapiens), sequence (P04150 whole entry, looked up, the tested form may be a part): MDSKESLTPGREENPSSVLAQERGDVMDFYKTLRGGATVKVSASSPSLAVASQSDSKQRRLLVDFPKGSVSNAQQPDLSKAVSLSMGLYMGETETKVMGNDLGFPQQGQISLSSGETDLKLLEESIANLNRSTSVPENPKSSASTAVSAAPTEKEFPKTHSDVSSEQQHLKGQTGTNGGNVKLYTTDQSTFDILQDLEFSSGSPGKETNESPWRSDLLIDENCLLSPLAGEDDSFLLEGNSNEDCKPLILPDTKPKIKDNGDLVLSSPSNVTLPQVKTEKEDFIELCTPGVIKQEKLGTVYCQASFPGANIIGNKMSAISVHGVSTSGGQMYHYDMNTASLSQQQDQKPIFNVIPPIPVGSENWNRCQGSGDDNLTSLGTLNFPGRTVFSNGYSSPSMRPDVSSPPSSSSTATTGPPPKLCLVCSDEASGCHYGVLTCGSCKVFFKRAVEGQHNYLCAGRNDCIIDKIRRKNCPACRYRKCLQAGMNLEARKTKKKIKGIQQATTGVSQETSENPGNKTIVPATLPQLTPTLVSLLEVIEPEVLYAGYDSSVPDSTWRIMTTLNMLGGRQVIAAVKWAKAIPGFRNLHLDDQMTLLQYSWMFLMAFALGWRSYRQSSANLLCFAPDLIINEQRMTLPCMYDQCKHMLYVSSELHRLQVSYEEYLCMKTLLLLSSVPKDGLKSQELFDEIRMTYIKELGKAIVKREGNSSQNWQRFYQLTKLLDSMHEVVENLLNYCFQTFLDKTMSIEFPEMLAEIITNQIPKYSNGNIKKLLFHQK
compound,measurement,setting,value
NC(N)=NCCC[C@H](N)C(=O)O,"activity change, negative = inhibition",[1]; at 38 µM (top of the series),-0.498% (inactive)
same,Potency,[2],inactive and 31.6 µM (active)
same,"activity change, negative = inhibition",[3]; at 38 µM (top of the series),-0.248% (inactive)
same,Potency,[4],> 46 µM (inactive)
same,Potency,[5],> 46 µM (inactive)
same,Potency,[6],inactive
C[C@]12C[C@H](O)[C@H]3[C@@H](CCC4=CC(=O)CC[C@@]43C)[C@@H]1CC[C@@H]2C(=O)CO,"activity change, negative = inhibition",[1]; at 17.2 µM (top of the series),0.397% (inactive)
same,Potency,[7],> 92 µM (inactive)
same,Potency,[8],> 92 µM (inactive)
same,Potency,[9],> 92 µM (inactive)
same,Potency,[10],> 92 µM (inactive)
same,Potency,[11],> 92 µM (inactive)
same,Potency,[12],> 92 µM (inactive)
same,"activity change, negative = inhibition",[3]; at 17.2 µM (top of the series),2.08% (inactive)
same,"activity, negative = inhibition",[13]; at 17.2 µM (top of the series),3.29% (inactive)
same,Potency,[4],0.00593 µM (active)
same,Potency,[14],inactive
same,Potency,[15],inactive
Nc1cc(=O)[nH]c(N)n1,"activity change, negative = inhibition",[1]; at 38 µM (top of the series),-5.58% (inactive)
same,Potency,[2],inactive
same,"activity change, negative = inhibition",[3]; at 38 µM (top of the series),-0.946% (inactive)
same,"activity, negative = inhibition",[13]; at 38 µM (top of the series),1.02% (inactive)
CCn1cc(C(=O)O)c(=O)c2cnc(N3CCNCC3)nc21,"activity change, negative = inhibition",[1]; at 17.2 µM (top of the series),8.66% (inactive) and 0.464% (inactive)
same,Potency,[2],inactive
same,"activity change, negative = inhibition",[3]; at 17.2 µM (top of the series),-4.81% (inactive)
same,"activity, negative = inhibition",[13]; at 17.2 µM (top of the series),3.23% (inactive) and 2.72% (inactive)
same,Potency,[6],inactive
CC1=C(CC(=O)O)c2cc(F)ccc2/C1=C\c1ccc(S(C)=O)cc1 (stereo not drawn),"activity change, negative = inhibition",[1]; at 17.2 µM (top of the series),6.13% (inactive)
same,"activity change, negative = inhibition",[1]; at 38 µM (top of the series),-0.0105% (inactive)
same,Potency,[2],12.6 µM (active) and 3.98 µM (active)
same,"activity change, negative = inhibition",[3]; at 38 µM (top of the series),2.92% (inactive)
same,"activity, negative = inhibition",[13]; at 17.2 µM (top of the series),0.939% (inactive)
same,"activity, negative = inhibition",[13]; at 38 µM (top of the series),9.67% (inactive)
same,Potency,[4],> 46 µM (inactive) and > 20.6 µM (inactive)
same,Potency,[5],> 46 µM (inactive) and > 20.6 µM (inactive)
Cc1cc(CC(=O)O)n(C)c1C(=O)c1ccc(Cl)cc1,"activity change, negative = inhibition",[1]; at 17.2 µM (top of the series),2.5% (inactive)
same,Potency,[7],> 92 µM (inactive)
same,Potency,[8],> 92 µM (inactive)
same,Potency,[9],> 92 µM (inactive)
same,Potency,[10],> 92 µM (inactive)
same,Potency,[11],> 92 µM (inactive)
same,Potency,[12],> 92 µM (inactive)
same,"activity change, negative = inhibition",[3]; at 17.2 µM (top of the series),1.18% (inactive)
same,"activity, negative = inhibition",[13]; at 17.2 µM (top of the series),8.99% (inactive)
same,Potency,[4],> 20.6 µM (inactive)
same,Potency,[5],> 20.6 µM (inactive)
same,Potency,[6],inactive
same,"activity change, negative = cytotoxicity",[16],-9.12% (inactive)
same,Potency,[17],inactive
same,Potency,[14],inactive
same,Potency,[18],inactive
same,Potency,[15],inactive
same,Potency,[19],inactive
CC(C)C(=O)c1c(C(C)C)nn2ccccc12,"activity change, negative = inhibition",[1]; at 38 µM (top of the series),-2.6% (inactive)
same,Potency,[2],1.26 µM (active) and 631 nM (active)
same,"activity change, negative = inhibition",[3]; at 38 µM (top of the series),-1.94% (inactive)
same,"activity, negative = inhibition",[13]; at 38 µM (top of the series),2.52% (inactive)
same,Potency,[6],inactive

# Reference: PubChem BioAssay (NCATS)
